The whole screen tested about 360,000 compounds, of which about 1,100 (0.31%) were called active. The sample as a whole holds a higher share of actives than the screen did. Unmarked numbers belong to inactive results. Cut-off read from the data, not from the text of the source: active = activity change above about 30% (passing the limit was not always enough); inactive = the rest.
Biological target: Hepatocyte nuclear factor 4-alpha (Homo sapiens) (UniProt P41235)
Test: change in binding of human HNF4A to DNA, primary screen, biochemical, fluorescence polarization, FITC-DNA (AID 1224865)
Details: 1 h, at 10 µM, hits give high values

Chain of Hepatocyte nuclear factor 4-alpha (Homo sapiens) (P41235 whole entry, looked up): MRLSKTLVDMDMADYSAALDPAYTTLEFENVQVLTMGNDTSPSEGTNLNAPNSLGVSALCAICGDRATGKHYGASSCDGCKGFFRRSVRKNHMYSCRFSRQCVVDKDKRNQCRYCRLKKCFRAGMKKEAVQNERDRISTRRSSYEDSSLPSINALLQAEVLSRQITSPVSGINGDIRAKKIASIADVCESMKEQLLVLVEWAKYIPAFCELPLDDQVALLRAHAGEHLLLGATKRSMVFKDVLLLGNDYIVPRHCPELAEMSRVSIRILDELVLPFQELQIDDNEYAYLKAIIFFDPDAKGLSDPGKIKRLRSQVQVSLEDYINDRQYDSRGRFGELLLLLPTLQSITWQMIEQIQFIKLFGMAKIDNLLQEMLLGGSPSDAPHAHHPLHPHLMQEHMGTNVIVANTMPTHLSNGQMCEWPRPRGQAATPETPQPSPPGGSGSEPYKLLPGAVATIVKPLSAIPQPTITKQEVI

Structure (SMILES) | activity change
O=[N+]([O-])c1ccc(N=NNc2ccc([N+](=O)[O-])cc2)cc1 | 54.8% (active)
O=C(/C=C/c1ccc([N+](=O)[O-])o1)NNC(=O)c1ccc(F)cc1 | 0.84%
CC1=C(C(=O)Nc2cccc(C(=O)NCC(C)c3ccccc3)c2)SCCO1 (stereo unspecified) | -3.05%
O=C1/C(=C/c2coc3ccc(O)cc3c2=O)SC(=S)N1c1ccccc1 | 55.6% (active)
CC(O)c1nc2ccccc2n1Cc1ccc([N+](=O)[O-])cc1 (stereo unspecified) | -3.67%
COC(=O)c1ccc(C(=O)OC)c(NC(=S)N2CCN(c3ccc(F)cc3)CC2)c1 | -1.17%
Cc1cc(NC(=O)CSc2nc(=O)cc(N)n2-c2ccc(F)cc2)no1 | -1.93%
Cc1ccc2nc(-c3cccnc3)c(NC3CCCC3)n2c1 | 6.3%
CCn1c(/C=C/c2ccc([N+](=O)[O-])o2)nc2ccccc2c1=O | 92.1% (active)
O=C(NC1CCCCC1)C(c1cc2ccccc2o1)n1c(=O)c(-c2ccco2)nc2ccccc21 (stereo unspecified) | 45.8% (active)
O=C1COc2ccc(S(=O)(=O)NCCc3ccc(Cl)cc3)cc2N1 | 1.98%
O=C(CCCn1c(=O)c2sccc2n(CC(=O)NCC2CCCO2)c1=O)NCc1ccco1 (stereo unspecified) | -1.63%
CCCCCCCNc1nc(Cl)nc(NCCO)n1 | 1.28%
COc1ccc(Cn2cccc(NC(=O)Nc3ccc(C#N)cc3)c2=O)cc1 | -3.37%
COc1ccc(CCNC(=O)C(=O)NCC2OCCN2S(=O)(=O)c2cccs2)cc1OC (stereo unspecified) | 5.44%
CCCn1nc(C(=O)N2CCCc3ccccc32)c2ccccc2c1=O | 0.42%
Cc1ccc(CC2S/C(=C(/C#N)C(=O)N3CCOCC3)N(c3ccccc3)C2=O)cc1 (stereo unspecified) | 0.2%
Fc1cccc(Cc2c(-c3cccc(Cl)c3)nc3ccc(Br)cn23)c1 | 42.3% (active)
Cc1noc(C)c1S(=O)(=O)Nc1ccc(C(=O)N2CCN(c3ccc(F)cc3)CC2)cc1 | 1.2%
O=C(CCN1C(=O)/C(=C/c2cccs2)SC1=S)NNC(=O)c1cccc(O)c1 | 42.1% (active)
COc1ccc(/C(C)=N/N2CCOCC2)c(O)c1 | 1.11%
O=C(O)C1CCC(CNS(=O)(=O)c2ccc(Br)cc2)CC1 (stereo unspecified) | 1.62%
Cc1ccc(S(=O)(=O)N2CC(O)C[C@H]2C(=O)OCC(=O)Nc2ccc(N3CCOCC3)cc2)cc1C (stereo partly specified) | -2.65%

Structure (SMILES) | activity change
Cc1ccc2[nH]c(=O)c(CN(CCCN(C)C)C(=O)Nc3cccc(Cl)c3)cc2c1 | 4.9%
N/C(=N\S(=O)(=O)c1ccc(Cl)cc1)N1CCOCC1 | 4.34%
CN1OC[C@@H]2CN(C(=O)c3cccnc3)[C@H](c3ccc(N4CCCCC4)cc3)C[C@@H]21 | 10.4%
COc1cccc(-c2ccc3c(c2)S(=O)(=O)c2cccc(C(=O)O)c2C3=O)c1OC | 1.88%
CSc1ccc(C#N)cc1NC(=O)c1ccc(Cl)cc1 | 2.01%
COc1ccc(C(C)=O)cc1COC(=O)Cn1cnc2ccccc2c1=O | 3.19%
O=C(CCN1C(=O)c2ccccc2C1=O)NNC(=O)c1ccc(Cl)cc1Cl | -1.42%
N#Cc1ccccc1NC(=O)COc1c(Br)cc(Br)c2cccnc12 | -0.16%
COc1ccccc1CCNC(=O)CN1C(=O)NC2(CCCC2)C1=O | 1.6%
Cc1cccc(NS(=O)(=O)c2ccc([N+](=O)[O-])cc2)n1 | 0.15%
CCOC(=O)/C(C#N)=C/c1ccc(N2CCCCC2)cc1 | 42.2% (active)
Cc1ccc(S(=O)(=O)N2CCC(C)CC2)cc1C(=O)NCc1ccccn1 | 0.82%
N#Cc1ccc(C(=O)Nc2cccc3cccnc23)c(F)c1 | 43.6% (active)
O=C1CCC(C(=O)N2CCCCO2)CN1Cc1cccc(C(F)(F)F)c1 (stereo unspecified) | 1.26%
Cc1ccc(-c2cnc(C(O)c3cc(Cl)cc(Cl)c3)[nH]2)cc1 (stereo unspecified) | 2.03%
COc1cc(=O)[nH]c(=O)n1C(=O)Cc1ccccc1 | 2.22%
COc1ccccc1C(=O)N1CCN=C1SCc1cccnc1 | 2.47%
Cc1nc2ccccc2n1CC(O)c1ccccc1 (stereo unspecified) | -4.17%
CCOC(=O)C1CCN(C(=O)C2CCN(S(=O)(=O)CC)CC2)CC1 | -4.66%
Cc1cccc2cc3c(N)c(C(=O)N4CCCc5ccccc54)sc3nc12 | 47.6% (active)
Cc1cccc(C)c1NC(=O)C(c1ccc(C(F)(F)F)cc1)n1c(=O)c(-c2ccco2)nc2ccccc21 (stereo unspecified) | 26.7%
CCN(CC(=O)NCc1cccs1)C(=O)/C=C/c1ccc(C)cc1 | 0.98%
Cn1c2ccccc2c2cc(/C=C(\NC(=O)c3ccccc3)C(=O)NCC(=O)O)ccc21 | 43.6% (active)

Structure (SMILES) | activity change
CC(=O)Nc1ccc(S(=O)(=O)N2CCC(C(=O)NC3CC3)CC2)cc1 | -2.11%
Cc1ccc(CSCC(=O)N(C)CC(=O)Nc2cccc(F)c2)cc1 | -2.3%
O=C(Nc1ccncc1)c1cc(-c2ccccn2)nc2ccc(Br)cc12 | 43.9% (active)
O=C(CC1SC(=Nc2ccccc2F)N(CCN2CCOCC2)C1=O)Nc1ccc(F)cc1F (stereo unspecified) | 2.99%
O=C(CO/N=C/c1ccc(OC(F)F)cc1)NCc1ccc(F)cc1 | -1.87%
NC(=O)Cn1nc([N+](=O)[O-])nc1Oc1ccc(Br)cc1 | 3.81%
CC(C)Oc1ccc(C(=O)NCC(=O)Nc2ccc3c(c2)CCC3)cc1 | -0.66%
CCCN(CCC)c1nc2c(C)cccn2c(=O)c1/C=C1/SC(=S)N(Cc2ccco2)C1=O | 8.02%
C#CCOCCOCCOCCNc1nc(N2CCN(C(=O)C([C@@H](C)O)n3cc([C@@H](N)CCCCN)nn3)CC2)nc(N2CCN(C(=O)[C@H](CCCCN)n3cc(CN)nn3)CC2)n1 (stereo partly specified) | 59.9% (active)
COc1cc(C)c(CN2CCN(C(=O)CCC(=O)c3ccc(C)s3)CC2)cc1OC | -0.43%
O=C(NCc1ccccc1)C1CNCC(C(=O)NCc2ccccc2)C1 (stereo unspecified) | -1.7%
Oc1ccc(N=Cc2c(O)ccc3ccccc23)cc1 | 72% (active)
O=C(CC1Nc2ccccc2NC1=O)Nc1ccccc1 (stereo unspecified) | 7.95%
CCc1ccc(CN2C(=O)c3ccccc3C2C(=O)NCC2CCCO2)cc1 (stereo unspecified) | 0.41%
O=C(Nc1cccc(-c2nc3ccccc3[nH]2)c1)c1ccc(C(=O)Nc2cccc(-c3nc4ccccc4[nH]3)c2)cc1 | 81.8% (active)
Cc1cc(C)n2nc(C(=O)Nc3cccc(S(=O)(=O)N4CCOCC4)c3)nc2n1 | -1.39%
CCOc1ccc(/C=C(/NC(=O)c2ccccc2)C(=O)NCCC(=O)O)cc1 | 1.05%
Cc1c(C(=O)NCCN2C(=O)S/C(=C\c3cccs3)C2=O)cccc1[N+](=O)[O-] | -0.17%
Cc1ccc(C)c(C(=O)COC(=O)Cn2[nH]c(=O)c3ccccc3c2=O)c1 | -0.2%
CCOC(=O)c1cc(NC(=O)c2ccc(Cl)cc2)c(=O)oc1-c1ccccc1 | -0.75%
CCc1nnc(NC(=O)c2ccco2)s1 | 0.04%
O=C(CSc1nnc(Cn2cnc3ccccc32)o1)c1ccccc1 | 1.06%
CCc1ccc(C2C(C#N)=C(N)N(N(C)C)C3=C2C(=O)CCC3)s1 (stereo unspecified) | 0.21%

Structure (SMILES) | activity change
Cc1cccn2c(=O)c(C=O)c(Nc3ccc(S(N)(=O)=O)cc3)nc12 | -2.3%
c1ccc2cc3[nH]c(CN4CCCCC4)nc3cc2c1 | 33.4% (active)
CCCCc1nccn1CCn1ccnc1CCCC | -1.42%
Cc1cc(NC(=O)CSc2nnnn2-c2ccc(F)cc2)no1 | 2.72%
CCOC(=O)[C@@H]1[C@H]2COc3cc(OC)ccc3[C@H]2N2C(=O)N(c3ccc(F)cc3)C(=O)[C@]12C | -1.52%
Cn1cccc1/C=C1\SC(=S)N(NC(=O)c2ccc(Cl)cc2)C1=O | 74.6% (active)
COc1ccc(-c2cc(C(F)(F)F)nc(S(C)(=O)=O)n2)cc1OC | -0.66%
CC1CCN(c2ccc3c(c2)S(=O)(=O)c2cc(C(=O)O)ccc2C3=O)CC1 | 14.3%
CC(NC(=O)C(C)(C)C)C(c1cccs1)N1CCN(Cc2ccccc2)CC1 (stereo unspecified) | -1.5%
COC(=O)[C@]1(C)N[C@H](c2ccc(-c3ccc(Cl)c(Cl)c3)cc2)[C@@H]2C(=O)N(C)C(=O)[C@@H]21 | -0.96%
CC1CCCCC1NC(=O)C1CCCN1S(=O)(=O)c1cccc2nsnc12 (stereo unspecified) | -0.79%
O=C(CCc1nnc2ccc(NCCCN3CCCC3=O)nn12)NCc1ccccc1Cl | 1.08%
COC(=O)c1ccccc1N=NNc1ccc([N+](=O)[O-])cc1 | -3.24%
Cc1cccc(NC(=O)c2ccc(S(=O)(=O)N(C)CC3CCCO3)cc2)c1C (stereo unspecified) | -0.21%
O=C(COC(=O)c1ccc(F)cc1F)Nc1ncccn1 | 38.7% (active)
CC1=CC2=NC(=O)/C(=C/c3coc4ccccc4c3=O)C(=N)N2O1 | 6.6%
CC(C)(C)NC(=O)c1ccc(Cn2cc(C(F)(F)F)ccc2=O)cc1 | -4.39%
CCn1nnc(NC(=O)c2c(OC)cccc2OC)n1 | 0.86%
CC[n+]1cc(C)ccc1/C=C/c1ccc(N(C)C)cc1 | 76.1% (active)
Cc1ccccc1OCCOc1ccc([N+](=O)[O-])cc1/C=N/n1cnnc1 | 0.85%
CCc1ccc2nc3sc(C(=O)Nc4nnc(CC)s4)c(N)c3cc2c1 | 45.1% (active)
CCc1ccc2oc(=O)cc(CN3CCCCC3C)c2c1 (stereo unspecified) | 39.9% (active)

Reference: PubChem BioAssay AID1224865 (Sanford-Burnham Center for Chemical Genomics, 2016)
